Reference: PubChem BioAssay AID720487 (Milwaukee Institute for Drug Discovery, 2013)
This is one part of the list. A number with no mark means an inactive call. Active and inactive are the calls of the source.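 How the source made its calls: active means fluorescence interference ratio at or above 1.2, signal boosting, or at or below 0.8, signal quenching; inactive means ratio between 0.8 and 1.2.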

Test: signal quenchers or enhancers, Cy5-oligo/SSB – biochemical, E. coli SSB, selected ChemBridge compounds, artefact control for HCV NS3 helicase inhibitor project (AID 720487);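 further: ratio of compound well signal to mean negative control signal so 1 means no effect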
Conditions: Cy5-dT15/E. coli SSB fluorescence interference; at 100 µM; actives lie on both sides

Point of comparison: `COc1ccc(C(=O)Oc2ccc3oc(=O)cc(C)c3c2)cc1OC`, fluorescence interference ratio 0.977. Against it:
- O=C1NC(=O)C(=Cc2cc([N+](=O)[O-])cc(Br)c2O)C(=O)N1 — lower, 0.896
- Cc1ccc(C(=O)C[n+]2cc(-c3ccccc3)n3c2CCCCC3)cc1 — higher, 1.01
- COc1cc(/C(O)=C(\C#N)c2nc3ccccc3n2C)cc(OC)c1OC — lower, 0.913
- CC(C)(C)N1C(=O)NC(=O)C(=Cc2cccs2)C1=O — lower, 0.954
- C=CCN1C(=O)/C(=C\c2cc(OC)c(O)c([N+](=O)[O-])c2)C(=O)NC1=S — lower, 0.902
- CCOc1ccc(C=C2C(=O)NC(=O)NC2=O)cc1Cl — lower, 0.963
- Cc1ccc(C(=O)NCCNc2ccc([N+](=O)[O-])cc2)cc1 — lower, 0.915
- COc1ccc(N2C(=O)C=CC2=O)c([N+](=O)[O-])c1 — higher, 1
- COc1cc(C=C2C(=O)NC(=O)NC2=O)ccc1OCCOc1ccc([N+](=O)[O-])cc1 — lower, 0.897
- CCN(CC)c1ccc(C=C2C(=O)N(C)C(=O)N(C)C2=O)c(O)c1 — higher, 1.15
- O=c1c2c(nc3cc(-c4cccc(F)c4)[nH]n13)CCS2 — lower, 0.862
- N#Cc1c(N)nc2sc(C(=O)Nc3ccccc3)c(N)c2c1-c1ccco1 — higher, 1.02
- O=C(NC(=S)Nc1ccc(-c2nc3cc(Cl)ccc3o2)cc1)c1ccco1 — higher, 0.991

For `CCN(CC)c1ccc(NC(=O)/C(=C\c2ccccc2)NC(C)=O)cc1`, the fluorescence interference ratio was 1.22 (active).
